# Source: PubChem BioAssay (EPA / NIEHS)
# The source holds several records for some structures; these can differ, active in one and inactive in another. Activity calls are given as the source filed them. Rule for the calls: active = hit-call score of the fitted dose curve at least 0.9, where 1 is the maximum; inactive = score below 0.9.
# Assay: ATG_NFI_CIS: Attagene CIS-FACTORIAL HepG2 Assay for human Nuclear Factor I (NFI) (AID 2282989)
# Conditions: HepG2 cis-regulatory reporter, NFI response element transcription; actives raise or lower the signal
# Protocol: ATG_CIS is a cell-based, multiplexed-readout assay that uses HepG2, a human liver cell line, with measurements taken at 24 hours after chemical dosing in a 24-well plate.ATG_NFI_CIS is one of 52 assay component(s) measured or calculated from the ATG_CIS assay. It is designed to make measurements of mRNA induction, a form of inducible reporter, as detected with fluorescence intensity signals by Reverse transcription polymerase chain reaction (RT-PCR) and Capillary electrophoresis technology.Data from the assay component ATG_NFI_CIS was analyzed into 1 assay endpoint. This assay endpoint, ATG_NFI_CIS, was analyzed with bidirectional fitting relative to DMSO as the negative control and baseline of activity. Using a type of inducible reporter, measures of mRNA for gain or loss-of-signal activity can be used to understand the reporter gene at the transcription factor-level as they relate to the gene NFIA. Furthermore, this assay endpoint can be referred to as a primary readout, because this assay has produced multiple assay endpoints where this one serves a reporter gene function. To generalize the intended target to other relatable targets, this assay endpoint is annotated to the dna binding intended target family, where the subfamily is nuclear factor I.
# Human liver HepG2 cells are transiently transfected with multiple reporter transcription units (MRTUs) in 6-well plates using FuGene 6 reagent (Roche; 3 ml FuGene/1 mg DNA). The MRTU constructs are regulated by a cis-regulating element (promoter). […] A major difference between the CIS and TRANS system is that in CIS activities of endogenous TFs are measured, whereas the TRANS assay evaluates changes in activities of exogenous, chimeric NR-Gal4 proteins. […] At the end of 24 hour incubation, total RNA was isolated using TriZol reagent (Invitrogen). The isolated RNA is then reverse-transcribed using oligo(dT) primer and Mo-MLV reverse transcriptase (Invitrogen) with DNAse I (Ambion) treatment for 30 min. The one-tenth of the produced cDNA was amplified by PCR using Taq DNA polymerase (Invitrogen) and two reporter sequence-specific primers. The PCR products were fluorescently labeled by primer extension with 6-arboxyfluorescein (6-FAM) 5'-labeled reporter sequence-specific primer (2 min at 95 C, 20 s at 68 C and 10 min at 72 C) and these products were digested with 5U of HpaI (New England Biolabs) for 2h at 37 C. The fragments were purified using Qiaquick PCR columns (Qiagen), analyzed on an ABI 3130xL genetic analyzer (Applied Biosystems) with peak positions identified by using a set of X-rhodamine (ROX)-labeled MapMarker1000 molecular weight standards (BioVentures). The raw capillary electrophoresis data was processed using Attagraph software (Attagene).
Compound,outcome,AC50
C=CCC1=C(C)C(OC(=O)C2C(C=C(C)C)C2(C)C)CC1=O (stereo not given),inactive,61.6 µM (active) [middle of 5 runs]
N#CC(CCc1ccc(Cl)cc1)(Cn1cncn1)c1ccccc1 (stereo not given),inactive,–
CCCCNC(=O)OCC#CI,inactive,49 µM (active)
COc1nc(C)nc(NC(=O)NS(=O)(=O)c2ccccc2Cl)n1,inactive,–
CN(C)C(=S)SSC(=S)N(C)C,inactive,–
C=CCC1=C(C)[C@@H](OC(=O)[C@@H]2[C@@H](C=C(C)C)C2(C)C)CC1=O,inactive,–
CO/C=C(/C(=O)OC)c1ccccc1Oc1cc(Oc2ccccc2C#N)ncn1,inactive,–
COP(N)(=O)SC (stereo not given),inactive,–
CCNc1nc(Cl)nc(NCC)n1,inactive,–
COc1ccc(C(c2ccc(OC)cc2)C(Cl)(Cl)Cl)cc1,inactive,–
N#Cc1cc(Br)c(O)c(Br)c1,–,10.8 µM (active)
CC1=C(C(=O)Nc2ccccc2)SCCO1,inactive,–
CCOc1cc(Oc2ccc(C(F)(F)F)cc2Cl)ccc1[N+](=O)[O-],inactive,–
CCNc1nc(Cl)nc(NC(C)C)n1,inactive,–
CC(C)(C)c1ccc(CSc2cnn(C(C)(C)C)c(=O)c2Cl)cc1,inactive,–
COc1cnc(OC)n2nc(NS(=O)(=O)c3c(OCC(F)F)cccc3C(F)(F)F)nc12,inactive,–
Cc1cc(Cl)ccc1OCC(=O)O,inactive,–
CCCN(CCC)c1c([N+](=O)[O-])cc(S(N)(=O)=O)cc1[N+](=O)[O-],inactive,–
COP(=S)(OC)Oc1nc(Cl)c(Cl)cc1Cl,inactive,–

Compound,outcome,AC50
CCCCOC(=O)c1ccccc1C(=O)OCCCC,inactive,–
CC(Oc1ccc(Cl)cc1Cl)C(=O)O (stereo not given),inactive,–
Fc1ccc(Oc2ccnc3cc(Cl)cc(Cl)c23)cc1,inactive,–
O=C(O)c1nc(Cl)ccc1Cl,inactive,–
CON(C)C(=O)Nc1ccc(Cl)c(Cl)c1,inactive,–
CC(C)Oc1cc(-n2nc(C(C)(C)C)oc2=O)c(Cl)cc1Cl,inactive,–
COC(=O)C(C)Oc1ccc(Oc2ccc(Cl)cc2Cl)cc1 (stereo not given),inactive,–
CCCCC(CC)COC(=O)c1ccccc1C(=O)OCC(CC)CCCC (stereo not given),inactive,–
C#CCOS(=O)OC1CCCCC1Oc1ccc(C(C)(C)C)cc1 (stereo not given),inactive,–
CCCCNC(=O)n1c(NC(=O)OC)nc2ccccc21,inactive,–
O=C(O)COc1nc(Cl)c(Cl)cc1Cl,inactive,–
CCON=C(CC)C1=C(O)CC(c2c(C)cc(C)cc2C)CC1=O (stereo not given),inactive,–
COc1nc(C)nc(NC(=O)NS(=O)(=O)c2ccccc2CCC(F)(F)F)n1,inactive,–
N#Cc1nn(-c2c(Cl)cc(C(F)(F)F)cc2Cl)c(N)c1S(=O)C(F)(F)F (stereo not given),inactive,–
CC1COC(Cn2cncn2)(c2ccc(Oc3ccc(Cl)cc3)cc2Cl)O1 (stereo not given),inactive,–
CCCC1COC(Cn2cncn2)(c2ccc(Cl)cc2Cl)O1 (stereo not given),inactive,–
CCc1nn(C)c(C(=O)NCc2ccc(C(C)(C)C)cc2)c1Cl,–,0.353 µM (active)
COC(=O)N(OC)c1ccccc1COc1ccn(-c2ccc(Cl)cc2)n1,inactive,–
COC(=O)c1ccccc1C(=O)OC,inactive,–
